Among all 320,000 compounds or so, about 2,100 (0.66%) were called active. Not shown: some 53% with an inconclusive outcome. The sample holds actives, similar compounds and a random draw of the others, so the mix is not that of the screen. The call rests on the fitted dose curve; in most records, active means well fitted inhibition curve with a large enough effect in the signal ratio, with a control signal flat (not every such curve was filed as active); inconclusive means small, poorly fitted or top-dose-only effect, or effect the other way, or a change in a side signal; inactive means flat fitted curve, though single readings scatter; the % refers to the signal ratio.
Potency means the concentration at half of the fitted maximal effect.

This assay can be described thus: qHTS Assay for Lipid Storage Modulators in Drosophila S3 Cells.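 On cell number change: cells counted by Cell Tracker Red CMTPX staining in the red channel.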 On lipid storage change, negative = inhibition: on the % scale 0 is the no-effect control and ±100 the full control effect. To be noted: BODIPY lipid droplet fluorescence, 18-24 h, cells fed with added oleic acid; cell number change: measured here: cell count max response; series mostly up to 46.1 µM; lipid storage change, negative = inhibition: at the top concentration. An outline of the steps: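 Drosophila S3 cells loaded with oleic acid (400 uM, as added) and compounds at several concentrations; lipid droplets imaged by 488-nm laser-scanning cytometry, 500–530 nm intensity and object ratio to cell channel. Percent activity normalized to 20 uM Triacsin C.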
With `CCC1(c2ccc(F)cc2)NC(=O)N(CC(=O)N2CCOCC2)C1=O` (configuration not stated), the “lipid storage change, negative = inhibition” value was -5.08% (inactive) and the cell number change was found to be -2.03%. On the same counts, the results for `C[C@H]1CC[C@@]2(O[C@@H](CCO)C[C@@H](O)[C@@H]2O)O1` are -0.85% (inactive) and 10.3%. On the same counts, the results for `Cc1cc(=O)oc2c3c(cc(OCC(=O)N4CCC(C(=O)O)CC4)c12)OC(C)(C)CC3` are -0.64% (inactive) and 22.1%. On the same counts, the results for `CN(C)C(CNC(=S)Nc1cccc(Cl)c1)c1cccnc1` (configuration not stated) are -1.12% (inactive) and -7.59%. On to `Fc1ccc(-n2c(CN3CCCCC3)n[nH]c2=S)cc1`, for which the Potency was 1.64 µM (active) and the cell number change came out at -100%.

Consider `COC(=O)c1cc2c(N)c(C(=O)c3ccccc3)sc2nc1C(OC)OC`, for which the call was inactive and the cell number change is -8.65%. On to `COc1ccc(Cl)cc1NC(=O)NCC1CCN(Cc2cc(C)ccc2C)CC1`, for which the “lipid storage change, negative = inhibition” value is -4.05% (inactive) and the cell number change is -15.2%. For `COc1ccccc1Nc1nnc(SCC(=O)c2cc(C)n(CC3CCCO3)c2C)s1` (configuration not stated), in that order: 26% (inactive) and 4.55%. Take `Cc1cc(C)c(C)c(S(=O)(=O)N2CCC(C(=O)N3CC(C)CC(C)C3)CC2)c1C` (configuration not stated): the outcome was inactive and the cell number change came out at -11.8%. `COc1ccc(NC(=O)CSc2nc3scc(C)c3c(=O)[nH]2)cc1`: the “lipid storage change, negative = inhibition” value was 19.3% (inactive) and the cell number change came out at 11.6%. As to `COc1cc(S(=O)(=O)NCc2ccncc2)c(OC)cc1Cl`, the “lipid storage change, negative = inhibition” value is 15.4% (inactive) and the cell number change worked out at 12.7%. On the same counts, the results for `COc1ccccc1C1C(C#N)=C(N)N(c2cccnc2)C2=C1C(=O)CC(C)(C)C2` (configuration not stated) are -0.0654% (inactive) and -3.09%.

Consider `Nc1nc(-c2ccccc2)c(-c2ccccc2)n1N`, for which the compound was classed as inactive.

`Cc1ccc(S(=O)(=O)N2CCCCC2CCNC(=O)C(=O)NCc2ccccc2)cc1` (configuration not stated): the “lipid storage change, negative = inhibition” value is 28.7% (inactive). Consider `CN(c1ccccc1)S(=O)(=O)c1ccc(C(=O)NCc2cccs2)cc1`, for which the call was inactive. For `C/C(=N\NC(=O)c1cccs1)c1cccnc1`, the “lipid storage change, negative = inhibition” value was -0.0778% (inactive) and the cell number change was 20.6%. As for `COc1ccccc1-n1c(-c2ccc(F)cc2)coc1=O`, the “lipid storage change, negative = inhibition” value is 8.23% (inactive) and the cell number change is 9.35%. On the same counts, the results for `COc1ccc(OC)c(N(CC(=O)NCCSCc2ccco2)S(=O)(=O)c2ccc(OC)c(OC)c2)c1` are -30% (inactive) and -16.6%. For the compound `CC(=O)Nc1ccc(S(=O)(=O)NCCC(=O)NCCCc2ccccc2)cc1`, the Potency was 1.64 µM (active) and the cell number change worked out at 6.57%. As to `CCN(c1ccccc1)S(=O)(=O)c1cc([N+](=O)[O-])ccc1N`, the “lipid storage change, negative = inhibition” value was 0.407% (inactive) and the cell number change was 7.82%. As to `Cn1cc(Cl)c(C(=O)Nc2nc3ccc([N+](=O)[O-])cc3s2)n1`, the “lipid storage change, negative = inhibition” value was 16.6% (inactive) and the cell number change is -2.18%. With `C=CCNC(=O)c1onc(CSc2nc3ccccc3[nH]2)c1C(=O)NCC=C`, the call was inactive and the cell number change was -6.29%.

Take `COc1ccc(NC(=O)c2cccc(NC(=O)c3ccccc3)c2)c(OC)c1`: the “lipid storage change, negative = inhibition” value is -15.5% (inactive) and the cell number change is -2.85%.

Consider `O=C(COc1ccc([N+](=O)[O-])cc1)Nc1cc(C(=O)O)cc(C(=O)O)c1`, for which the call was inactive and the cell number change is 11.2%. Turning to `Cn1cccc1C(=O)C(=O)Nc1ccccc1`, the result was inactive and the cell number change is -12.6%. Take `Cc1cccc(N2CCN(C(=O)c3ccc(CNc4c(N5CCC(C)CC5)c(=O)c4=O)cc3)CC2)c1C`: the “lipid storage change, negative = inhibition” value is -0.571% (inactive) and the cell number change stood at 1.91%.

Take `CCn1cc(S(=O)(=O)NC(C)c2cc(OC)ccc2OC)cn1` (configuration not stated): the compound was called inactive and the cell number change worked out at 5.77%. For `COc1ccc(-c2csc(NC(=O)CN3C(=O)NC4(CCCC4)C3=O)n2)c(OC)c1`, the Potency is 6.51 µM (active).

Consider `CN(C)S(=O)(=O)c1ccc(N2CCCC2)c(C(=O)Nc2ccccc2OC(F)F)c1`, for which the “lipid storage change, negative = inhibition” value is 9.18% (inactive) and the cell number change is 29.4%. Regarding `Cc1cccc(NC(=O)c2ccc([N+](=O)[O-])o2)c1`, the Potency is 13 µM (active) and the cell number change is 3.29%. As for `Cc1ccc(OCC(=O)n2cnnc2N)c(C)c1`, the “lipid storage change, negative = inhibition” value was 16.4% (inactive) and the cell number change was -14.9%. For the compound `CC(C)(C)C(=O)N1CCN(c2ccc(NC(=O)c3ccc4c(c3)OCCO4)cc2)CC1`, the Potency was 16.4 µM (active) and the cell number change is -3.48%.

On to `CC(C)(C)C(=O)COC(=O)c1ccc2c(c1)C(=O)N(Cc1ccco1)C2=O`, for which the Potency was 0.259 µM (active) and the cell number change is 2.14%. As for `Cc1csc(NC(=O)CCC(=O)N(CC(=O)NC2CCCC2)Cc2ccco2)n1`, the “lipid storage change, negative = inhibition” value was 8.55% (inactive) and the cell number change is 5.63%.

For `Cc1c(C(=O)NCCCN2CCOCC2)oc2ccc(S(=O)(=O)N3CCOCC3)cc12`, the “lipid storage change, negative = inhibition” value is 10% (inactive) and the cell number change stood at 20.6%.

Take `O=C1COc2ccc(S(=O)(=O)N3CCN(c4cccc(Cl)c4)CC3)cc2N1`: the “lipid storage change, negative = inhibition” value was 8.29% (inactive) and the cell number change is -0.295%.

As to `O=S(=O)(NC1CC1)c1ccc(S(=O)(=O)N2CCC3(CC2)OCCO3)cc1`, the result was inactive and the cell number change was 0.569%.

For the compound `COC(=O)COc1ccc(S(=O)(=O)Nc2ccc(NC(C)=O)cc2)cc1`, the Potency is 3.66 µM (active) and the cell number change turned out to be -0.0647%. For the compound `COc1ccc(C(=O)NNC(=O)CCCCC(=O)NNC(=O)c2ccc(OC)cc2)cc1`, the “lipid storage change, negative = inhibition” value was -11.8% (inactive) and the cell number change was found to be -8.93%. For the compound `O=C(O)c1cc([N+](=O)[O-])ccc1N1CCC(Cc2ccccc2)CC1`, the “lipid storage change, negative = inhibition” value was 9.81% (inactive) and the cell number change is 4.05%.

Consider `COc1ccc(/C=C/C(=O)NCCc2nc3ccccc3[nH]2)cc1`, for which the “lipid storage change, negative = inhibition” value is -0.312% (inactive) and the cell number change was -8.48%.

Regarding `CSc1nc(-c2ccccc2)nc(C(Cl)Cl)n1`, the Potency was 8.2 µM (active) and the cell number change is -22.1%. For the compound `C=CCNC(=S)/N=c1/ccccn1C`, the “lipid storage change, negative = inhibition” value was -4.8% (inactive) and the cell number change is -1.1%. Consider `COc1cccc(-c2cc(C(=O)N3CCN(Cc4ccc5c(c4)OCO5)CC3)on2)c1`, for which the “lipid storage change, negative = inhibition” value is 7.57% (inactive) and the cell number change is 17%.

Turning to `O=C(O)C1CCC(=O)N1Cc1ccccc1Cl` (configuration not stated), the “lipid storage change, negative = inhibition” value is -7.87% (inactive) and the cell number change is -9.84%. Regarding `CCOc1cc(C2C(C#N)=C(N)SC(N)=C2C#N)ccc1OCCN1CCOCC1`, the compound was called inactive.

Source of the values: PubChem BioAssay AID2685 (National Center for Advancing Translational Sciences (NCATS), 2010).
